p53ts 39C tox: qHTS Screen for Compounds that Selectively Target Cancer Cells with p53 Mutations: Cytotoxicity of p53ts Cells at the Nonpermissive Temperature | H1299-p53A138V viability at 39C, ATP luminescence, 24 h | Potency, µM (titrated, usually from 46.1 µM), without a hit: at the top dose activity change, negative = cell killing, usual class: cytotoxic | actives 1.5% (n = 130,000) | AID 902, 2007; further: on the % scale 0 is the no-effect control and ±100 the full control effect; nearly all actives have a fitted effect of over 55% in size
Peg3 imprint: qHTS Assay for Compounds that Induce Erasure of Genomic Imprints. mouse ES Peg3-LacZ reporter, beta-gal luminescence, 40 h. Potency, µM (doses to about 60.7 µM), for inactives: top-dose activity change, positive = activation, hits mostly activators. actives 0.02% (n = 110,000)
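Imprint erasure is scored as LacZ activity from the silenced maternal Peg3 allele in feeder-free female ES cells cultured 40 h with LIF. Luminescence is normalized to in-plate negative controls and fitted to the Hill equation.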
p53ts 32C kill: qHTS Screen for Compounds that Selectively Target Cancer Cells with p53 Mutations: Cytotoxicity of p53ts Cells at the Permissive Temperature. H1299-p53A138V at 32C, ATP luminescence viability, 24 h. actives 0.93% (n = 130,000). Potency, µM (top dose mostly 46.1 µM), without a hit: at the top dose activity change, negative = cytotoxicity, actives largely listed as cytotoxic;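 further: 0% = DMSO and -100% = full killing by reference compound; nearly all actives have a fitted effect of over 55% in size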
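Cells: H1299 p53ts (A138V), 600/well, pre-incubated 16–30 h at 37C. Cpd up to 46 uM, 24 h, 32C. Readout: ATPlite luminescence, 20 min RT. Normalization: DMSO vs tamoxifen 100 uM. AC50 by Hill equation.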
Starred values were filed as active, the others as inactive; ? = inconclusive; . = no result given; [ ] = another dose, or the depositor's remark. A selection: hits, their analogues and other compounds. The true share with any hit is near 1.8%. The call rests on the fitted dose curve; in most records, active means well fitted curve in the direction sought with a large enough effect; inconclusive means small, poorly fitted or top-dose-only effect, or another doubt; inactive means no such curve, though single readings can be large; an effect the other way counts as inactive or inconclusive. Potency means the concentration at half of the fitted maximal effect.

SMILES	p53ts 39C tox	Peg3 imprint	p53ts 32C kill
c1ccc2sc(N3CCN(Cc4ccc5c(c4)OCO5)CC3)nc2c1	-12.4%	-5.3%	4.9%
CCOC(=O)c1ccccc1NC(=O)c1ccc2c(Cl)c3c(nc2c1)CCC3	?	-9.9%[10.9 µM]	-26.8%
Cc1[nH]c2ccccc2c1C(c1ccccc1)c1ccc(Cl)s1 (stereo not drawn)	12.6µM*	7.8%[10.9 µM]	?
CC1(C)C(OC(=O)CCC(=O)O)CC[C@]2(C)C1CC[C@@]1(C)C2C(=O)C=C2[C@@H]3C[C@@](C)(C(=O)O)CC[C@]3(C)CCC21C (stereo partly drawn)	-12.3%	-5.9%	10.6%
Cc1ccc(N2CC(NC(=O)c3ccco3)CC2=O)cc1 (stereo not drawn)	-4.0%	5.5%[10.9 µM]	-6.1%
Cc1ccc(C)c(N2CCN(C3(c4ccccc4)C(=O)c4ccccc4C3=O)CC2)c1	3.4%	7.3%[10.9 µM]	-3.7%
CCN(c1ccc(C)cc1)S(=O)(=O)c1nnc(NC(=O)c2cccs2)s1	-5.7%	5.5%[10.9 µM]	-3.6%
Cc1nn(C)c(C)c1CCNC(=O)Nc1cccc(Cl)c1C	-10.4%	-8.0%[10.9 µM]	-6.8%
CCOC(=O)c1ccc(N2C(=O)c3n[nH]c(-c4cccs4)c3C2c2ccc(C)cc2)cc1 (stereo not drawn)	14.6%	20.5%[10.9 µM]	0.1%
COc1ccc(C2CC(=O)N(Cc3ccc(F)cc3)c3ccccc3S2)cc1 (stereo not drawn)	-24.9%	-6.5%[10.9 µM]	6.1%
COCCCNC(=O)c1ccc(-n2c(-c3ccccc3)cc3c2CCCC3)cc1	-11.8%	-15.8%[10.9 µM]	2.6%
CN(c1ccccc1)S(=O)(=O)c1nnc(NC(=O)c2ccccc2)s1	-17.3%	-18.3%[10.9 µM]	-23.1%
Clc1cccc(-c2nnc(-c3ccccc3)o2)c1	12.6µM*	-83.3%	10µM*
O=C(/C=C/c1ccc(OCc2ccccc2)cc1)c1cccs1	4.1%	-18.9%	?
COc1ccc(OC)c(NC(=O)c2nc(S(=O)(=O)Cc3ccc(F)cc3)ncc2Cl)c1	10µM*	-35.5%[10.9 µM]	?
CCOC(=O)c1ccc2c(c1)N(Cc1cccc(C(F)(F)F)c1)C(=O)c1ccccc1S2(=O)=O	-14.1%	-8.3%[10.9 µM]	14.4%
Cc1ccc(N2CCN(C(=O)c3c(C)oc4ncnc(N5CCCCC5)c34)CC2)c(C)c1	20µM*	15.0%[10.9 µM]	15.2%
CCOC(=O)c1c(-c2ccccc2)csc1NC(=O)c1cc(-c2cccc(OC)c2)on1	-1.6%	14.7%[10.9 µM]	2.6%
CN(c1ccccc1)S(=O)(=O)c1nnc(NC(=O)C2CCCCC2)s1	15.8µM*	-23.5%[10.9 µM]	7.94µM*
COc1ccccc1NC(=O)CSc1nnc(-c2ccccc2C)o1	?	-30.3%[10.9 µM]	?
CN(C)c1ccc(NC(=O)CCCc2ccccc2)cc1	-1.7%	-8.5%	-9.9%
OC[C@H]1O[C@@H](n2cnc3c(NCc4ccccc4)ncnc32)[C@H](O)[C@@H]1O	10µM*	-0.5%	6.31µM*
Cn1c(=O)n(CCOc2ccccc2Cl)c2ccccc21	-12.6%	3.8%	-0.8%
Cc1c(C(=O)NCC2CCCO2)oc2ccc3c(c12)C(=O)CC(C)(C)O3 (stereo not drawn)	?	.	12.6µM*
Cc1c(N=C=O)cccc1N=C=O	14.0%	-1.1%	6.4%[1.84 µM]
SMILES	p53ts 39C tox	Peg3 imprint	p53ts 32C kill
COc1ccccc1CNc1nc(-c2ccccc2CN(C)C)nc2ccccc12	15.8µM*	-19.1%	-7.6%
CCn1c(=N)n(CC(O)COc2ccccc2)c2ccccc21 (stereo not drawn)	5.7%	-16.3%[10.9 µM]	-6.7%
O=C(O)[C@@H]1[C@@H](C(=O)NCc2ccccn2)[C@@H]2C=C[C@@H]1O2	1.4%[9.22 µM]	4.2%[10.9 µM]	5.1%[9.22 µM]
Cn1c(-c2ccc(Br)o2)nc2cc(Br)ccc21	?	-86.4%	?
N#C[C@H](C(=O)O)C(c1c(Cl)cccc1Cl)[C@H](C#N)C(=O)O	9.8%[9.22 µM]	-5.3%[10.9 µM]	3.4%[9.22 µM]
CC1Cc2ccccc2N1C(=O)c1ccc2c(c1)nnn2C (stereo not drawn)	9.4%	-3.8%	6.9%
CC1(C)C(=O)NC2=C1C(=O)C(=O)c1ccccc12	1µM*	-68.3%	1.26µM*
Cc1cccc(C(=O)NCC(=O)OCc2cc(=O)n3nc(C4CC4)sc3n2)c1	-9.5%	-11.2%[10.9 µM]	1.3%
COc1ccc(C(=O)Nc2ccc3oc(-c4cc(Cl)ccc4Cl)nc3c2)cc1Br	10µM*	-7.5%[10.9 µM]	?
Cc1ccc(-c2cc(C(=O)N3CCN(c4ccccc4)CC3)c3ccccc3n2)cc1C	10µM*	4.6%[10.9 µM]	12.6µM*
COc1ccc(OC)c(NC(=O)CSc2cn(CC(=O)N3CCOCC3)c3ccccc23)c1	-5.7%	-7.0%[10.9 µM]	0.0%
N#Cc1cc2c(nc1SCC(=O)NCc1ccc3c(c1)OCO3)CCCCC2	-7.9%	-16.7%	5.1%
CC(C)(CO)Cc1cc(C(C)(C)C)c(O)c(C(C)(C)C)c1	31.6µM*	-12.9%	20µM*
CC(C)S(=O)(=O)c1oc(-c2ccc(F)cc2)nc1S(=O)(=O)c1ccccc1	0.794µM*	-41.5%[10.9 µM]	3.98µM*

From PubChem
